Most compounds without a hit are left out; they make up all but 2.3% or so of the library.
mut p53 react = mutant p53 pathway re-activators, primary screen, cell-based, SW480, luciferase, single point, HTS; activation, % at 9.98 µM; actives 1.5% (n = 28,000); SW480 PUMA-promoter luciferase, p53 mutant reactivation; in the data active = activation above about 52%
ID4 binder = binders of human ID4 protein, primary screen, biochemical, small molecule microarray, single point; DNA-binding protein inhibitor ID-4 (Homo sapiens), P47928; Flag-ID4 binding, fluorescence F/B; calls only; actives 1.2% (n = 31,000); call rule not given here;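 note: a binder raises fluorescence above local background on the spot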
Target sequence (P47928 whole entry, looked up): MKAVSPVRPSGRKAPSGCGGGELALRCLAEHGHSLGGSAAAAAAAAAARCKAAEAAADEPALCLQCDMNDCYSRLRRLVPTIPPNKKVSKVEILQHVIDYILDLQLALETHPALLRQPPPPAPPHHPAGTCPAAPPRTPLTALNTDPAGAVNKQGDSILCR
Hits are given with their value; – = inactive; ? = inconclusive; · = no result shown; + = active, no number.

SMILES | mut p53 react | ID4 binder
O=[N+]([O-])c1cccc(COc2ccc(-c3cnc4ccccc4n3)cc2)c1 | 62.9 | –
CC(=O)Nc1ccc(OCC(O)CNC(C)C)cc1 (centres undefined) | – | +
CCc1c(C)sc(NC(=O)c2ccc(Cn3nc(C)c(Cl)c3C)o2)c1C(N)=O | – | –
COC(=O)c1ccccc1NC(=O)CNC(=O)c1ccccc1 | – | –
CC(Oc1ccccc1)C(=O)Nc1cccc(-c2nnc(-c3ccccc3)o2)c1 (centres undefined) | 114.1 | –
COC(=O)Cc1c(C)c2c(OCC(N)=O)cc(C)cc2oc1=O | – | –
Cc1ccc(C)c(OCC(=O)Nc2cccc(-c3nnc(-c4ccco4)o3)c2)c1 | 101.7 | –
O=C(CCN1C(=O)c2ccccc2C1=O)Nc1cccc(O)c1 | – | –
C[C@H](CO)N1C[C@H](C)[C@@H](CN(C)C(=O)Nc2ccc(C(F)(F)F)cc2)Oc2c(NC(=O)Nc3cccc4ccccc34)cccc2C1=O | – | –
O=C(CSc1nnc(-c2cccnc2)n1-c1ccccc1)N1CCN(c2ccc(F)cc2)CC1 | – | +
C[C@@H]1CN([C@H](C)CO)C(=O)c2cc(C#Cc3cccnc3)cnc2O[C@H]1CN(C)Cc1cccnc1 | – | –
O=C(C[C@H]1CC[C@H](NC(=O)C2CCC2)[C@H](CO)O1)NCCCN1CCOCC1 | · | –
OCc1nc2ccccc2n1CC(O)Cn1ccc2ccccc21 (centres undefined) | – | –
O=C(CSc1nnc(-c2cccnc2)n1-c1ccccc1)Nc1cc(C(F)(F)F)ccc1Cl | – | –
Cc1cc(Cl)cc(Br)c1OCCCSc1ncccn1 | 131.9 | –
Cc1nn(CC(=O)Nc2sc3c(c2C#N)CCCC3)c(C)c1[N+](=O)[O-] | – | –
COC(=O)c1ccccc1NC(=O)c1ccc(COc2ccccc2)o1 | 102.6 | –
Cc1ccc(CC(c2nc3ccccc3[nH]2)C(C)c2nc3ccccc3[nH]2)cc1 (centres undefined) | – | –
COc1ccc(-c2cc(=O)c3c(O)cc(O)cc3o2)cc1 | 94.7 | ·
CCc1ccc(OCC(=O)Nc2cccnc2)c(Br)c1 | 95.5 | –
COc1ccc(OC(C)c2nc(-c3cccnc3)no2)cc1 (centres undefined) | – | –
O=C(CCN1C(=O)c2ccccc2S1(=O)=O)Nc1cccc(Cl)c1Cl | – | –
CN1c2ccccc2Oc2nnc(N3CCN(c4ccccc4)CC3)cc21 | 95.0 | –
Cc1ccnc(SCC(=O)Nc2cccc(C(F)(F)F)c2)n1 | – | –
C=CCOC(=O)[C@H]1[C@@H]2C(=O)O[C@@H](c3ccccc3)[C@@H](c3ccccc3)N2[C@@H](c2ccc(OCCOC(=O)[C@H]3C[C@H]4C(=O)N5CCC[C@H]5C(=O)N4[C@H]3c3ccc(O)cc3)cc2)[C@]12C(=O)Nc1ccccc12 | · | –
SMILES | mut p53 react | ID4 binder
CC(=O)c1cccc(-n2c(CCC(=O)O)ccc2-c2ccc(C)cc2)c1 | – | +
CC(CNC(=O)c1ccco1)NC(=O)c1ccco1 (centres undefined) | – | +
C=CCNC(=O)[C@H]1[C@@H]2C(=O)O[C@@H](c3ccccc3)[C@@H](c3ccccc3)N2[C@@H](c2ccccc2OCCO)[C@]12C(=O)N(C(=O)OCCOC)c1ccc(C#CC3=CCCCC3)cc12 | · | –
Cc1ccc(NC(=O)C2CC(Cl)=CCC2C(=O)O)c(Br)c1 (centres undefined) | – | –
Cc1ccc2c(c1)c1nnc(SCCN3CCCCC3)nc1n2C | – | –
COc1ccc(S(=O)(=O)N(C)CC(=O)Nc2ccc(Br)cc2F)cc1 | – | –
Cc1ccc2oc(-c3cccc(NC(=O)COc4ccc(Br)cc4)c3C)nc2c1 | – | –
COc1ccccc1NC(=O)CNS(=O)(=O)c1ccc(C)cc1 | – | –
Cc1ccc(NC(=O)COc2cc(C)c(Br)c(C)c2)c([N+](=O)[O-])c1 | – | –
Cc1ccc(-c2ccc(CCC(=O)O)n2-c2ccc(N(C)C)cc2)cc1 | – | –
COc1ccc(CCN2C(=O)C(NC(=O)C(C)(C)C)(C(F)(F)F)C3=C2CC(C)(C)CC3=O)cc1OC (centres undefined) | – | –
O=C(CN1C(=O)S/C(=C\C=C\c2ccccc2)C1=O)Nc1cccc(O)c1 | 59.2 | –
CNC(=O)CN(c1cc(Cl)c(Cl)cc1Cl)S(C)(=O)=O | – | –
COC(=O)CSc1nc(N(C)C)nc(N(C)C)n1 | – | –
COC(=O)c1ccccc1NC(=O)NCc1ccc(C(=O)O)cc1 | – | +
O=C(CSc1ncn(-c2ccccc2)n1)Nc1ccc(Cl)cc1 | – | –
CC(=O)Nc1nccc(-c2cc(-c3cccc(C(F)(F)F)c3)no2)n1 | 79.5 | –
Cc1c(NC(=O)COc2ccc(C(C)(C)C)cc2)cccc1C(=O)O | – | –
CCOc1ccc(OCC(=O)Nc2ccc(C)cc2[N+](=O)[O-])cc1 | – | –
Cc1ccc(-c2nnc(SCC(=O)Nc3ccccc3F)n2C)cc1 | 60.1 | –
COc1ccccc1NC(=O)CSc1nnc(-c2ccc([N+](=O)[O-])cc2)n1-c1ccccc1 | – | –
Cn1c(SCC(=O)Nc2ccc(Cl)cc2Cl)nnc1-c1ccc(Br)cc1 | – | –
COCCNC(=S)N1CCN(Cc2ccco2)CC1 | – | +
C[C@@H]1CN([C@@H](C)CO)C(=O)c2cc(-c3cccnc3)cnc2O[C@@H]1CN(C)C | · | –
CNC[C@@H]1Oc2ccc(NS(=O)(=O)c3ccccc3)cc2C(=O)N([C@H](C)CO)C[C@H]1C | – | –
SMILES | mut p53 react | ID4 binder
CS(=O)(=O)Nc1ccc(S(=O)(=O)NCC2CCCO2)cc1 (centres undefined) | – | –
Cc1ccc(NC(=O)Cn2cc(C(=O)c3cccs3)c3ccccc32)cc1Cl | – | –
COc1ccccc1-c1cc(=O)c2ccccc2o1 | 138.0 | –
Cn1c(SCC(=O)Nc2ccccc2C(F)(F)F)nnc1-c1ccc(F)cc1 | – | –
C[C@@H]1CN([C@@H](C)CO)C(=O)c2cc(C#Cc3cccnc3)cnc2O[C@@H]1CN(C)Cc1ccncc1 | – | +
COc1cc(NC(=O)C(C)Oc2ccc(Cl)cc2Cl)c(OC)cc1Cl (centres undefined) | ? | –
O=C(COc1cccc(-c2cnc3ccccc3n2)c1)c1ccccc1 | – | –
N#CC(C(=O)NCc1ccco1)c1ccccc1 (centres undefined) | – | –
CCc1ccc(OCC(=O)Nc2ccc(C)cc2[N+](=O)[O-])cc1 | 66.2 | –
Cc1cccc(OCCCn2c(CO)nc3ccccc32)c1 | – | –
CCC(=O)N(C)C[C@H]1Oc2ncc(C#Cc3ccncc3)cc2C(=O)N([C@H](C)CO)C[C@H]1C | – | –
COc1ccc([N+](=O)[O-])cc1CSc1nnc(-c2ccc(NC(C)=O)cc2)n1C | – | –

Screening results: PubChem, Broad Institute
